# Experimental data: PubChem BioAssay (NCATS)
# Records with an inconclusive call do not appear. A call without a number means that no potency is given here. Values without a mark were called inactive. Calls of active or inactive are those of the source. Calls come from the whole dose curve; as a rule, active = well fitted inhibition curve with a large enough effect; inconclusive = small, poorly fitted or top-dose-only effect; inactive = flat fitted curve, though single readings scatter.
# Key:
# HEK293T = experiment: qHTS assay to identify novel small-molecules to repurpose for Merkel cell carcinoma treatment (AID 1296009); details: MCC and control cell lines, CellTiter-Glo viability, 72 h; series mostly up to 44.8 µM; note: nearly all actives have a fitted effect of over 60% in size; note: potency is the fitted concentration of half-maximal effect
# How it was run: (§1)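 Cells were incubated with compound for 72 hr at 37 degree celsius before CellTiter-Glo addition. Luminescence was normalized with no-cell wells as full cytotoxicity and DMSO as baseline.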
# MCC-13 = experiment: as above; details: MCC and control cell lines, CellTiter-Glo viability, 72 h; series mostly up to 46 µM
# How it was run: as §1
# MKL-1 = experiment: as above; details: MCC and control cell lines, CellTiter-Glo viability, 72 h; series mostly up to 46 µM
# How it was run: as §1
# UISO = experiment: as above; details: MCC and control cell lines, CellTiter-Glo viability, 72 h; series mostly up to 46 µM
# How it was run: as §1
# WaGa = experiment: as above; details: MCC and control cell lines, CellTiter-Glo viability, 72 h; series mostly up to 46 µM
# How it was run: as §1
# MCC-26 = experiment: as above; details: MCC and control cell lines, CellTiter-Glo viability, 72 h; series mostly up to 46 µM
# How it was run: as §1
# MKL-2 = experiment: as above; details: MCC and control cell lines, CellTiter-Glo viability, 72 h; series mostly up to 46 µM
# How it was run: as §1
# NIH3T3 = experiment: as above; details: MCC and control cell lines, CellTiter-Glo viability, 72 h; at 44.8 µM (top of the series) unless noted
# How it was run: as §1
# [1] = Drug repurposing screens with cells derived from glioblastoma tumor samples (AID 1345199); details: GBM patient neurospheres viability, ATP luminescence, 48 h; Potency: tumour line A; series mostly up to 46.1 µM; note: nearly all actives have a fitted effect of over 40% in size
# How it was run: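 Four patient lines of CD133+ GBM neurospheres were screened at several concentrations; hits were retested in those lines plus three slower-growing GBM lines, using 48-hour treatment and ATP-based viability.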
structure (smiles),measurement,setting,value
COC(=O)[C@@H]1[C@H]2C[C@@H]3c4[nH]c5ccccc5c4CCN3C[C@@H]2CC[C@@H]1O,Potency,HEK293T,inactive
same,Potency,MCC-13,inactive
same,Potency,MKL-1,inactive
same,Potency,UISO,inactive
same,Potency,WaGa,inactive
CC(C)N(CC[C@H](c1ccccc1)c1cc(CO)ccc1O)C(C)C,Potency,MCC-13,inactive
same,Potency,MCC-26,inactive
same,Potency,MKL-1,inactive
same,Potency,MKL-2,inactive
same,outcome,NIH3T3,inactive
same,Potency,UISO,inactive
same,Potency,WaGa,inactive
COC(=O)[C@@H]1CC2=CC(=O)CC[C@]2(C)[C@@]23O[C@@H]2C[C@@]2(C)[C@H](CC[C@@]24CCC(=O)O4)[C@@H]13,Potency,HEK293T,inactive
same,Potency,MCC-13,inactive
same,Potency,MCC-26,inactive
same,Potency,MKL-1,inactive
same,Potency,MKL-2,inactive
same,outcome,NIH3T3,inactive
same,Potency,UISO,inactive
same,Potency,WaGa,inactive
C=C(C)[C@@H]1CC[C@]2(C)CC[C@]3(C)[C@H](CC[C@@H]4[C@@]5(C)CC[C@H](O)C(C)(C)[C@H]5CC[C@]43C)[C@@H]12,Potency,HEK293T,inactive
same,Potency,MCC-13,inactive
same,Potency,MCC-26,inactive
same,Potency,MKL-1,inactive
same,Potency,MKL-2,inactive
same,outcome,NIH3T3,inactive
same,Potency,UISO,inactive
same,Potency,WaGa,inactive
COC(=O)[C@H](CCCN=C(N)N)NS(=O)(=O)c1ccc(C)cc1,Potency,HEK293T,inactive
same,Potency,MCC-13,inactive
same,Potency,MKL-1,inactive
same,Potency,MKL-2,inactive
same,Potency,UISO,inactive
same,Potency,WaGa,inactive
CC(=O)N[C@@H]1[C@H](O[C@@H]2c3ccc(c(Cl)c3)Oc3cc4cc(c3O[C@H]3O[C@H](CO)[C@@H](O)[C@H](O)[C@H]3NC(=O)CCCCCCCC(C)C)Oc3ccc(cc3Cl)C[C@H]3NC(=O)[C@H](N)c5ccc(O)c(c5)Oc5cc(O)cc(c5)[C@H](NC3=O)C(=O)N[C@H]4C(=O)N[C@H]3C(=O)N[C@@H]2C(=O)N[C@@H](C(=O)O)c2cc(O)cc(O[C@H]4O[C@H](CO)[C@@H](O)[C@H](O)[C@H]4O)c2-c2cc3ccc2O)O[C@H](CO)[C@@H](O)[C@@H]1O,Potency,HEK293T,inactive
same,Potency,MCC-13,inactive
same,Potency,MCC-26,inactive
same,Potency,MKL-1,inactive
same,Potency,MKL-2,inactive
same,Potency,UISO,inactive
same,Potency,WaGa,inactive
Cn1cc(C=CC(=O)c2cccc(F)c2)cc1C=CC(=O)NO,Potency,HEK293T,inactive
same,Potency,MCC-13,inactive
same,Potency,MCC-26,inactive
same,Potency,MKL-1,inactive
same,outcome,NIH3T3,inactive
same,Potency,UISO,inactive
CN(CC(=O)N(Cc1ccc(C2CCCCC2)cc1)c1ccc(C(=O)O)c(O)c1)S(=O)(=O)c1c(F)c(F)c(F)c(F)c1F,Potency,HEK293T,inactive
same,Potency,MCC-26,inactive
same,Potency,MKL-1,8.33 µM (active)
same,outcome,NIH3T3,inactive
same,Potency,UISO,inactive
same,Potency,WaGa,6.62 µM (active)
CCCCCCCCCCCCc1ccc(S(=O)(=O)Nc2nncs2)cc1,Potency,HEK293T,inactive
same,Potency,MCC-13,inactive
same,Potency,MCC-26,inactive
same,Potency,MKL-1,inactive
same,Potency,MKL-2,inactive
same,outcome,NIH3T3,inactive
same,Potency,UISO,inactive
same,Potency,WaGa,inactive
c1cc(CN2CCCNCCNCCCNCC2)ccc1CN1CCCNCCNCCCNCC1,Potency,HEK293T,inactive
same,Potency,MCC-13,inactive
same,Potency,MCC-26,inactive
same,Potency,MKL-1,inactive
same,Potency,MKL-2,inactive
same,Potency,UISO,inactive
same,Potency,WaGa,inactive
NC(=O)Nc1cc(-c2ccc(CN3CCOCC3)cc2)sc1C(N)=O,Potency,MCC-13,inactive
C#Cc1cccc(Nc2ncnc3cc(OCCOC)c(OCCO)cc23)c1,Potency,MCC-13,inactive
same,Potency,MCC-26,inactive
COc1cc([C@@H]2c3cc4c(cc3[C@H](O)[C@H]3COC(=O)[C@@H]23)OCO4)cc(OC)c1OC,Potency,MCC-13,0.662 µM (active)
Nc1nc(=O)n([C@H]2CSC(CO)O2)cc1F (stereo not given in full),Potency,HEK293T,inactive
same,Potency,MCC-13,inactive
same,Potency,MCC-26,inactive
same,Potency,MKL-1,inactive
same,Potency,MKL-2,inactive
same,outcome,NIH3T3,inactive
same,Potency,UISO,inactive
same,Potency,WaGa,inactive
c1coc(CNc2ncnc3nc[nH]c23)c1,Potency,HEK293T,inactive
same,Potency,MCC-13,inactive
same,Potency,MCC-26,inactive
same,Potency,MKL-1,inactive
same,Potency,MKL-2,inactive
same,Potency,UISO,inactive
same,Potency,WaGa,inactive
O=C1c2c(O)cccc2[C@@H]([C@@H]2O[C@H](CO)[C@@H](O)[C@H](O)[C@H]2O)c2cc(CO)cc(O)c21,Potency,HEK293T,inactive
same,Potency,MCC-13,inactive
same,Potency,MCC-26,inactive
same,Potency,MKL-1,inactive
same,Potency,MKL-2,inactive
same,Potency,UISO,inactive
same,Potency,WaGa,inactive
same,Potency,[1],inactive
CCN1CCN(C(=O)N[C@H](C(=O)N[C@@H]2C(=O)N3C(C(=O)O)=C(CSc4nnnn4C)CS[C@@H]23)c2ccc(O)cc2)C(=O)C1=O,outcome,HEK293T,inactive [at 9.27 µM]
same,"activity change, negative = cytotoxicity",MCC-13,4.78% [at 9.22 µM]
same,"activity change, negative = cytotoxicity",MCC-26,-6.39% [at 9.22 µM]
same,"activity change, negative = cytotoxicity",MKL-1,8.33% [at 9.22 µM]
same,"activity change, negative = cytotoxicity",MKL-2,-17.3% [at 9.22 µM]
same,"activity change, negative = cytotoxicity",UISO,-1.23% [at 9.22 µM]
same,"activity change, negative = cytotoxicity",WaGa,-1.78% [at 9.22 µM]
CCCc1nc(C(C)(C)O)c(C(=O)O)n1Cc1ccc(-c2ccccc2-c2nn[nH]n2)cc1,Potency,HEK293T,inactive
same,Potency,MCC-13,inactive
same,Potency,MKL-1,inactive
same,Potency,MKL-2,inactive
same,outcome,NIH3T3,inactive
same,Potency,UISO,inactive
same,Potency,WaGa,inactive
Nc1nc(N)c2nc(-c3cccc(O)c3)c(-c3cccc(O)c3)nc2n1,Potency,MCC-13,inactive
same,Potency,MCC-26,inactive
C[C@@]12C[C@@]3(O)O[C@@H](O1)[C@]1(COC(=O)c4ccccc4)[C@@H]3C[C@@]12O[C@@H]1O[C@H](CO)[C@@H](O)[C@H](O)[C@@H]1O,Potency,MCC-13,inactive
same,Potency,MCC-26,inactive
same,Potency,MKL-1,inactive
same,Potency,MKL-2,inactive
same,outcome,NIH3T3,inactive
same,Potency,UISO,inactive
same,Potency,WaGa,inactive
N#Cc1cc(NC(=O)Nc2nnc(-c3ccncc3)s2)ccc1-c1cn[nH]c1,Potency,HEK293T,inactive
same,Potency,MCC-13,inactive
same,Potency,MCC-26,inactive
same,Potency,MKL-1,inactive
same,Potency,MKL-2,inactive
same,Potency,UISO,inactive
same,Potency,WaGa,inactive
CON=C(C(=O)N[C@@H]1C(=O)N2C(C(=O)O)=C(CSC(=O)c3ccco3)CS[C@H]12)c1csc(N)n1,Potency,HEK293T,inactive
same,Potency,MCC-13,inactive
same,Potency,MKL-1,inactive
same,Potency,MKL-2,inactive
same,Potency,WaGa,inactive
OC[C@H]1OC(O)C[C@@H](O)[C@H]1O (stereo not given in full),Potency,HEK293T,inactive
same,Potency,MCC-13,inactive
same,Potency,MKL-1,inactive
same,Potency,MKL-2,inactive
same,outcome,NIH3T3,inactive
same,Potency,UISO,inactive
same,Potency,WaGa,inactive
CC(=O)C1=C(O)C=C2Oc3c(C(C)=O)c(O)c(C)c(O)c3C2(C)C1=O (stereo not given),Potency,HEK293T,inactive
same,Potency,MCC-13,inactive
same,Potency,MCC-26,inactive
same,Potency,MKL-1,inactive
same,Potency,MKL-2,inactive
same,outcome,NIH3T3,inactive
same,Potency,UISO,inactive
same,Potency,WaGa,inactive
